# Screening data deposited in PubChem by National Center for Advancing Translational Sciences (NCATS).
# Hits are enriched below; roughly 3.1% of the tested compounds scored in any of these assays.
# TRb-SRC2 inh – TRbeta-SRC2 interaction inhibition | Potency, µM (top dose mostly 106 µM), inactives show at the highest dose activity change, negative = inhibition, actives largely listed as inhibitors | P10828 | 0.065% of 280,000 active | TRbeta-SRC2 peptide binding, fluorescence polarization; receptor liganded with 1 µM T3;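 also: plate controls were bound peptide for no effect and peptide without receptor for full effect; nearly all actives have a fitted effect of over 50% in size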
# Target sequence (P10828 whole entry, looked up): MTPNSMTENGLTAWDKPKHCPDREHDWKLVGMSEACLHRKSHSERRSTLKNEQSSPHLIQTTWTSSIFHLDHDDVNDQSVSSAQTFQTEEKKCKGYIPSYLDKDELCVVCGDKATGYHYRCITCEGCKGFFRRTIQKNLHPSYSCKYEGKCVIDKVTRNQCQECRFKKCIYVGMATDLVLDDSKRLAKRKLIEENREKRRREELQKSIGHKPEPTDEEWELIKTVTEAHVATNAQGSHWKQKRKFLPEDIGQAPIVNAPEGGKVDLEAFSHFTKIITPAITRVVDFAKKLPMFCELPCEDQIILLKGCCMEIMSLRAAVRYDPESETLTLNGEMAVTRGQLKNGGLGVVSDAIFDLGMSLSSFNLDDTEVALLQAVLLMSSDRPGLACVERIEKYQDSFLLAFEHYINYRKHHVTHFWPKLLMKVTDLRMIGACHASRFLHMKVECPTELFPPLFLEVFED
#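 Quantitative HTS by FP: 0.6 uM TRb LBD, 20 nM labeled SRC2 20-mer, 1 uM T3, 5% DMSO; 5 hr ambient incubation; % activity per concentration and potencies from concentration series.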
# Tau fluor counter – counter-screen for tau fibril formation inhibitors; tau K18 P301L Alexa594 fluorescence, heparin fibrillization; Potency, µM (doses to about 57.7 µM), for the others: at the highest dose activity change, negative = decrease; 0.93% of 280,000 active; also: nearly all actives have a fitted effect of over 55% in size
#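 Human K18 P301L tau (15 uM unlabeled plus 0.24 uM Alexa 594-labeled, final) in 100 mM sodium acetate pH 7 was mixed with compound and 20 uM heparin and incubated 6 hr at 37 C.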
# TexasRed fluor – Texas Red fluorescence interference in TRb-SRC2 counter-screen; TRb/SRC2 Texas Red total fluorescence interference; AID 1479; Potency, µM (series often up to 106 µM), inactives show top-dose fluorescence change, negative = quenching; 0.29% of 280,000 active; active = well fitted curve in either direction with a large enough effect; inconclusive = small, poorly fitted or top-dose-only effect
#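 Human TRb ligand-binding domain at 0.6 uM with 20 nM Texas Red SRC2 peptide in Tris buffer containing 1 uM T3 and 5% DMSO, incubated with compound 5 h at ambient temperature. Total fluorescence (555/632 nm) calculated as parallel + 2 × perpendicular.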
# Tau ThT inhib – blocks human tau fibril formation measured by thioflavin T | P10636 | 2.1% of 270,000 active | Potency, µM (doses to about 57.4 µM), without a hit: top-dose activity, negative = inhibition, usual class: inhibitors | recombinant tau K18 P301L, heparin-induced fibrillization, ThT fluorescence; also: nearly all actives have a fitted effect of over 55% in size
# Target sequence (P10636 561-689 P618L limits assumed): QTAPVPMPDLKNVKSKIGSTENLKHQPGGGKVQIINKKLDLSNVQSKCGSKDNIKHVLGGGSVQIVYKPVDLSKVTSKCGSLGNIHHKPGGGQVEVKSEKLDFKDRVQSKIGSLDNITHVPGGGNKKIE
#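 Using a mix of unlabeled (15 uM) and Alexa 594-labeled (0.24 uM) tau K18 P301L, heparin-triggered fibrillization over 6 hr at 37 C was scored by ThT fluorescence.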
# Tau fibril FP – tau fibrillization inhibition (FP). K18 P301L tau heparin fibrillization, Alexa594 FP, 6 h. Potency, µM (top dose mostly 57.7 µM), without a hit: at the top dose activity, negative = inhibition, actives largely listed as inhibitors. P10636. AID 1468. 0.39% of 280,000 active; also: nearly all actives have a fitted effect of over 55% in size
#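 Recombinant K18 P301L […], labeled with Alexa 594 at 0.24 uM over 15 uM unlabeled; heparin inducer 20 uM final; 37 C, 6 hr; FP endpoint.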
# * hit, by the source's call; ? = inconclusive; · = not tested or not shown; [ ] = another dose, or the depositor's remark. Unless noted, calls follow the shape of the dose curve; as a rule, active = well fitted curve in the direction sought with a large enough effect; inconclusive = small, poorly fitted or top-dose-only effect, or another doubt; inactive = no such curve, though single readings can be large; an effect the other way counts as inactive or inconclusive. Unless noted, % is scaled to controls: 0 for no effect and ±100 for the full control effect; potency is read from the fitted curve at half-maximal effect.
SMILES,TRb-SRC2 inh,Tau fluor counter,TexasRed fluor,Tau ThT inhib,Tau fibril FP
O=C(NCCO)c1ccc2nc(-c3ccco3)c(-c3ccco3)nc2c1,7%,14µM*[quencher],?,16µM*,?
O=C(Cc1cc(=O)[nH][nH]1)N/N=C/C=C/c1ccccc1,-7%,-22%,-2%,13µM*,?
NC(=O)c1sc2nc(-c3ccco3)ccc2c1N,-8%,?,-22%,6.3µM*,0%
N#Cc1c(-c2ccccc2)ccnc1Oc1ccccc1,-11%,-12%,1%,-8%,-8%
O=C(O)c1ccc(N=Nc2c(O)[nH]c3cc(Cl)ccc23)cc1,5%,-8%,-4%,4µM*,6%
CN(C)S(=O)(=O)c1cccc(NC(=S)Nc2ccc(Cl)cc2Cl)c1,2%,-30%,2%,-13%,-15%
CC(=O)c1ccc(Nc2ccc3cc(S(=O)(=O)N4CCCC4)ccc3n2)cc1,-10%,11µM*[quencher],-1%,5%,22µM*
Nc1[nH]n2c(=O)c3c(nc2c1N=Nc1ccc(Cl)cc1)CCCC3,4%,-9%,0%,1.4µM*,-2%
Cc1cc(/C=N/Nc2ccc([N+](=O)[O-])cn2)c(C)n1-c1ccccc1,-8%,?,-2%,3.5µM*,8%
On1c2c(c3c4nonc4ccc31)CCCC2,2%,?,4%,7.9µM*,?
C=CCn1c(SCC(=O)NCCCC)nc2scc(-c3ccco3)c2c1=O,4%,-11%,-8%,?,-12%
[O-]/[N+](=C\c1ccncc1)c1ccc(Br)cc1,0%,-25%,1%,32µM*,?
COc1ccccc1-c1c(C)nn2c(N3CCN(c4cccc(Cl)c4)CC3)cc(C)nc12,-1%,-14%,3%,?,?
O=C(O)CN1C(=O)/C(=C/c2ccsc2)SC1=S,-10%,7%,0%,-13%,-6%
O=C(O)CCC(=O)N1CCCC1C(=O)O (configuration not stated),0%,-6%,0%,-5%,-3%
Cc1ccc(/C(C#N)=C\c2ccc(N3CCOCC3)o2)cc1,-4%,?,13%,10µM*,?
Cc1ccc(C)c(Nc2nn3c(=O)c4ccc(C(=O)NCc5ccccc5)cc4nc3s2)c1,4%,0%,-2%,?,14%
CCOC(=O)c1sc2ncn(CC(=O)Nc3ccc(C)cc3Br)c(=O)c2c1C,-1%,4%,-1%,-1%,-9%
Cc1ccc(-c2nc3cc(Cl)ccc3o2)cc1NC(=O)c1cc2ccccc2o1,1%,-17%,-9%,-14%,-5%
CC(=O)OCCCNc1cc(Sc2ccc(Cl)cc2)c2nonc2c1[N+](=O)[O-],-1%,?,7%,8.9µM*,?
COc1cccc(CNC(=O)C2CCN(S(=O)(=O)c3c(C)noc3/C=C/c3cccs3)CC2)c1,-3%,-23%,-1%,5%,-4%
COc1cc(C(=O)OCC(=O)c2c[nH]c3ccccc23)ccc1OCC(=O)N1CCOCC1,-4%,?,-8%,?,0%
FC(F)(F)c1cccc(NC(=S)NNC(=S)Nc2cccc(C(F)(F)F)c2)c1,-1%,10µM*[quencher],2%,28µM*,?
Fc1ccccc1N1CCN(c2nccn3nc(-c4ccc(Br)cc4)cc23)CC1,1%,-11%,5%,-8%,1%
CC(C)OC(=O)[C@@H]1CC[C@H](C)[C@@H](CCCCO)O1,6%,-1%,-1%,2%,-8%
SMILES,TRb-SRC2 inh,Tau fluor counter,TexasRed fluor,Tau ThT inhib,Tau fibril FP
CCOC(=O)C(C(=O)OCC)c1cc(Br)c2noc3c2c1C(=O)c1ccccc1-3,-5%,2.5µM*[quencher],-9%,1.1µM*,2.2µM*
Cc1c(N=C2C=CC(=O)c3ccccc32)c(=O)n(-c2ccccc2)n1C,-25%,4.5µM*[quencher],-23%,2.2µM*,7.9µM*
CN1C(=O)SC(Nc2ccccc2C(=O)O)C1=O (configuration not stated),-2%,-14%,-3%,-20%,-2%
O=C1CCCC(=O)N1c1ccc(N2CCN(c3ccc([N+](=O)[O-])cc3)CC2)c([N+](=O)[O-])c1,8%,-20%,-8%,4µM*,0%
CCOC(=O)C1(C)C=C(Nc2ccc(O)cc2)C(=O)N1c1ccc(O)cc1 (configuration not stated),5%,?,-1%,14µM*,28µM*
CCc1ccc(OCc2n[nH]c(=S)n2C(C)CCCC(C)C)cc1 (configuration not stated),2%,-28%,-1%,?,3%
CCC(C)N(C)C1CCN(C(=S)Nc2cccc(SC)c2)CC1 (configuration not stated),-7%,3%,0%,4%,-6%
Nc1c(C(=O)Nc2ccccc2F)sc2nc(-c3ccco3)ccc12,8%,?,-1%,?,0%
CCOCCCNc1nc2c(C)cccn2c(=O)c1/C=C1\SC(=S)N(CC(C)C)C1=O,-2%,-9%,-2%,-14%,2%
COc1ccccc1NC(=O)Cn1nc(-c2ccc(Cl)cc2)c2ccccc2c1=O,3%,-25%,0%,-15%,-3%
O=C(Cn1c(=O)n(-c2ccccc2)c(=O)c2ccc(C(=O)NCc3ccc4c(c3)OCO4)cc21)Nc1ccc(F)c(Cl)c1,2%,-25%,0%,6%,25µM*
CCCCCc1nc2sc3c(c2c(=O)n1NC(=O)c1ccc([N+](=O)[O-])cc1)CC(C)(C)OC3,-2%,-27%,-1%,-13%,14%
COc1ccc(C2C(C(=O)NCc3ccccn3)CCC(=O)N2c2cc(OC)c(OC)c(OC)c2)cc1 (configuration not stated),2%,2%,-2%,-6%,2%
COc1ccc(-c2[nH]c3ccccc3c2SCCNC(=O)c2ccc(S(=O)(=O)N(C)C)cc2)cc1,-2%,4µM*[quencher],0%,-10%,3%
COc1ccc(N2CSC3=C(C#N)C(c4cccs4)CC(=O)N3C2)cc1 (configuration not stated),9%,?,3%,13µM*,25µM*
CC(=O)C1(O)Cc2c(O)c3c(c(O)c2C(OC2CC(N)C(O)C(C)O2)C1)C(=O)c1c(O)cccc1C3=O (configuration not stated),25µM*,·,45µM*[fluorescent],·,·
CC/C(=N\Nc1ccccc1[N+](=O)[O-])c1ccc(O)cc1,-10%,4.5µM*[quencher],-6%,1.8µM*,-11%
Cc1ccc(-c2nc3ccc([N+](=O)[O-])cc3[nH]2)cc1,0%,?,4%,?,2%
O=C(Cc1ccc(Nc2nc3ccc(Br)cc3[nH]2)cc1)NCCc1cccs1,14%,16µM*[quencher],0%,?,?
COC(=O)c1c(OC)cc2c(c1C)Oc1c(Cl)c(OC(C)=O)c(Cl)c(C)c1C(=O)O2,1%,-12%,-4%,?,-2%
Cc1cc(=O)[nH]c(N=N/C(=N/Nc2ccc(O)cc2)c2ccccc2)n1,6%,1%,2%,-2%,10%
Cc1ccc([C@@H]2C3COCC=C3C(C#N)=C(N)C2(C#N)C#N)o1 (some centres not stated),-29%,-16%,19%,25µM*,?
